Consider 64 molecules from ChEMBL document CHEMBL4513216, “Probing the Open Global Health Chemical Diversity Library for Multistage-Active Starting Points for Next-Generation Antimalarials” (ACS Infect Dis, 2020).

Structures are written as SMILES. Out of some 69,000 compounds screened, about 8,600 (12%) showed an effect of 50% or more. This is one part of a sample in which strong results are shown more often than they occur.

This experiment concerns Plasmodium berghei. The experiment is described as follows: Screen against P. berghei liver stage (PbLuc), transformed with Luciferase, at 10uM. It counts as functional, HepG2. The following applies: tested at 10 uM.
Regarding `CC(C)CS(=O)(=O)CC(=O)NC(C)c1nnc2n1CCC2` (centres undefined), the INHIBITION was determined as 31.3%. Turning to `CCc1cc(N(C)Cc2cc[nH]n2)n2nc(C)c(C)c2n1`, the INHIBITION came out at 81.7%. Regarding `Cc1nc2c(c(NCCc3nc(C)c(Cl)s3)n1)CCNCC2`, the INHIBITION worked out at 18.5%. As for `c1ccc(CCN2CCCC2c2ccnc(Nc3ncccn3)n2)cc1` (centres undefined), the INHIBITION is on record as 11.8%. Regarding `O=C(C(c1ccccc1)S(=O)(=O)c1ccccn1)N1CCCC1` (centres undefined), the INHIBITION worked out at 14.2%. For the molecule `CC(C)NC(=O)N1CCN(C(=O)C2CCOCC2)CC2(CNC(=O)C2)C1` (centres undefined), the INHIBITION is listed as 1.9%. Consider `CCCOc1cccc(CNC(=O)CN2CCN(C)CC2C)c1` (centres undefined), for which the INHIBITION is 36.9%.

In the case of `COc1ccccc1OC1CCN(C(=O)C2CCCN(C)C2)CC1` (centres undefined), the INHIBITION was 62.8%. In the case of `COC(=O)N1CCN(c2ncnc3nc(C)cc(C)c23)CC1`, the INHIBITION is reported as 20%. Regarding `O=C1CO[C@@H]2CN(Cc3cccs3)C[C@H]2N1Cc1ccncc1`, the INHIBITION was 14.2%. Turning to `CN(CCc1ccccc1)Cc1cc(C(=O)N2CCSCC2)no1`, the INHIBITION is listed as 40.5%.

Turning to `NC(=O)Cc1csc(NC(=O)C2CSCCC(=O)N2)n1` (centres undefined), the INHIBITION was 32.1%. For `O=C(CCc1ccco1)NS(=O)(=O)N1CCOc2ccccc21`, the INHIBITION was 25.2%. In the case of `COCC(=O)N1CCC2(CC1)CC(COC)N(Cc1ccccn1)C2` (centres undefined) it was 26.7%; in that of `O=S(=O)(C1CC1)N1C[C@@H]2COC[C@]2(COc2ccccn2)C1`, 26.3%; in that of `Cc1cccc(C(C(=O)N(C)Cc2ccon2)N(C)C)c1` (centres undefined), 25.9%.

In the case of `Cc1nccc(CNC(=O)CCc2c(C)nc3cc(O)nn3c2C)n1`, the INHIBITION is listed as -9.19%.

`CC(NC(=O)NCCNc1ncccn1)c1cccs1` (centres undefined): the INHIBITION amounted to 56.6%. As to `CC(=O)Nc1nc(C(=O)NC(C)c2ccc(F)c(F)c2)cs1` (centres undefined), the INHIBITION is on record as -31.8%. Regarding `O=C1CC(c2ccncc2)C2(CCN(CCc3ccccc3)CC2)N1` (centres undefined), the INHIBITION stood at 90.8%.

As to `CN(CCC#N)C(=O)Cn1cnc2c(Br)cccc2c1=O`, the INHIBITION is reported as 11.9%. Turning to `CNC(=O)CN1CCC(CN(C)Cc2ccncc2Cl)CC1`, the INHIBITION was -22.1%. In the case of `c1ccc2oc(N3CCCCC3Cn3cncn3)nc2c1` (centres undefined), the INHIBITION is listed as 55.5%.

For the molecule `CCCC1CCCN(Cc2csc(-c3ncccn3)n2)CC1` (centres undefined), the INHIBITION is given as 91.7%. Consider `CCNc1ncc(-c2cc(-c3ccn(C)c3)nc(N)c2C#N)cn1`, for which the INHIBITION came to 36%. As for `CC(C)CCNC(=O)CNC(=O)N1CCc2c([nH]c3ccc(Cl)cc23)C1`, the figure is -2.13%; as for `CC(NC(=O)NCCc1cnn(C)c1)c1ccc(Cl)s1` (centres undefined), 68%; as for `c1cnc(N2CCc3onc(CN4CCCC4)c3C2)cn1`, 37.5%. As for `COCCN(C)C[C@@H]1CN(C(=O)c2ccc(O)c(Cl)c2)C[C@@H]1CO`, the figure is 46.1%; as for `Cc1c(NC(=O)c2ncn[nH]2)cccc1C(=O)NC(C)(C)C`, 59.5%; as for `Cc1n[nH]c(C)c1C1COCCN1C(=O)c1n[nH]c2ccccc12` (centres undefined), -2.25%. As to `Cc1c(CN2CCCC(n3c(=O)oc4ccccc43)C2)cnn1C` (centres undefined), the INHIBITION was 35.75%. Consider `CO[C@@H]1CO[C@@]2(CCN(C(=O)COc3ccccc3C)C2)C1`, for which the INHIBITION is on record as 71%. For the molecule `CC(C)[C@H]1CN(c2ccncc2)C[C@@H]1NS(=O)(=O)N(C)C`, the INHIBITION is 76.8%. With `Cc1cccc(CN2Cc3[nH]nc(COCCO)c3C2)n1`, the INHIBITION is given as 29%.

As for `Cc1ccc2cc(C(=O)N3CCC(O)(C(F)(F)F)CC3)ccc2n1`, the INHIBITION was 51.7%.

In the case of `O=C(NCCO)C1(CC2CC(c3ccc(F)cc3)=NO2)CCOCC1` (centres undefined), the INHIBITION is reported as 22.8%. As for `COc1ncccc1C(=O)N1C[C@@H]2COC[C@]2(CN(C)C)C1`, the INHIBITION was determined as -35.2%. Consider `CC(=O)Nc1nc(CN2CCOC(Cn3cncn3)C2)cs1` (centres undefined), for which the INHIBITION was determined as 11.6%.

As to `CN1CCC(c2nnc3ccc(C(=O)N4CCCCC4)cn23)C1` (centres undefined), the INHIBITION is listed as 82.8%.

As to `CCN1CC2(CC1=O)CN(Cc1cnn(C)c1)CCN(C(=O)C(C)C)C2` (centres undefined), the INHIBITION was 9.54%. As to `CN(C)c1nc2c(c(N3CCC4(CC3)CNC(=O)C4)n1)CCCC2`, the INHIBITION is listed as 84.5%. Turning to `N#Cc1cccc(CN2C[C@@H]3CN(c4ncccn4)C[C@@H]3C2)c1`, the INHIBITION came to 8.66%. With `CN1CCN(C(=O)c2csnn2)c2ccccc21`, the INHIBITION was 23.2%. Turning to `O=C(NC1CC1)N1CC[C@H](OCC2CC2)[C@@H]1Cc1cccnc1`, the INHIBITION was 29%.

As for `Cc1ccc(OCC(=O)N2CCOCC(O)(CN3CCCC3)C2)cc1C` (centres undefined), the INHIBITION is 37.9%. For `COc1ccnc(N2CCN(Cc3nc(-c4ccoc4)no3)CC2)c1`, the INHIBITION was 9.52%.

As to `O=C(CN1C(=O)CCC1=O)NCC1(O)CCc2ccccc21` (centres undefined), the INHIBITION amounted to 5.58%. As for `OCCC1CN(c2nc(-c3ccncc3)nc3c2CCNCC3)CCO1` (centres undefined), the INHIBITION came out at 11.8%. Turning to `COc1ccc(C)cc1CN1CCC(c2cc3ncccc3cn2)CC1`, the INHIBITION is reported as 87.9%. Turning to `CN1CCN(C(=O)C2SCCc3sccc32)CC1` (centres undefined), the INHIBITION was 39.7%.

In the case of `CC1CCCCN1C(=O)c1nc2c(n1C(C)C)CCN(C)C2` (centres undefined), the INHIBITION was 58.5%.

Turning to `CCSc1ncc(-c2cc(C3CCC3)nc(N)c2C#N)cn1`, the INHIBITION came out at 48.5%. Regarding `CCN(CC1CCOC1)C(=O)c1ccc(-c2ccsc2)nc1C` (centres undefined), the INHIBITION came to 19.7%.

Take `N#Cc1ccc(F)c(CNc2ccc(F)cc2OCCO)c1`: the INHIBITION was found to be 10.9%.

For the molecule `CN(C)S(=O)(=O)c1ccc2c(c1)N(Cc1nccn1C)CC2`, the INHIBITION came out at 37.1%.

`COc1ccc(CNCc2ccnc(N3CCCC3)c2)c(OC)c1`: the INHIBITION was determined as 41.45%. In the case of `CC(C)c1noc(CCCC(=O)N2CCN(Cc3ccccn3)CC2)n1`, the INHIBITION is given as 40%. For the molecule `O=C(CCn1nc(C(=O)Nc2ccccc2)ccc1=O)Nc1nccs1`, the INHIBITION is recorded as 13.1%. For `C=c1nc(NC)sc1=C1NC(c2c(C)ncc3c2CCNC3)=NO1`, the INHIBITION is 39.3%. In the case of `COC(=O)c1ccc(N2CCN(C(=O)c3cnccn3)C(C)C2)cc1` (centres undefined) it was -23.8%; in that of `Cc1ccc(CN(CCCN2CCOCC2)Cc2cnc(C)n2C)o1`, -11.7%; in that of `COc1ccc(-c2cc(=O)n3c(n2)CCCCC3)cc1`, 1.45%. With `CC1CCCN1Cc1ccccc1-c1nc(C(C)(C)C)cc(=O)[nH]1` (centres undefined), the INHIBITION turned out to be 9%.
